# SARS PLpro yeast-1 = blocks SARS-CoV papain-like protease in a yeast assay; S. cerevisiae expressing SARS-CoV PLpro, growth rescue; Potency, µM (top dose mostly 32.9 µM), for inactives: at the highest dose activity, positive = growth rescue, actives largely listed as activators; hit rate 0.19% among 330,000; AID 485353; calls by dose curve; also: potency is read from the fitted curve at half-maximal effect; 0% is about no effect; nearly all actives have a fitted effect of over 55% in size
# RE007 growth inh = less growth of the S. pombe RE007 Vpr strain; AID 651644; hit rate 0.21% among 360,000; S. pombe RE007 Vpr strain, BacTiter-Glo ATP luminescence, 24 h; Potency, µM (highest dose often 92.2 µM), for inactives: top-dose activity change, negative = less growth, hits mostly inhibitors; active = well fitted falling curve with a large enough effect; inconclusive = small, poorly fitted or top-dose-only effect; inactive = no such curve, though single readings can be large or run the other way; also: potency is read from the fitted curve at half-maximal effect; % is scaled to controls: 0 for no effect and ±100 for the full control effect; nearly all actives have a fitted effect of over 50% in size
#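 Fission yeast RE007 carrying one integrated HIV-1 vpr copy, seeded at OD 0.01 in PMG+AL medium with 23 nL pinned compound. Grown 24 h at 30 degrees; viability read by BacTiter-Glo luminescence after 5 min.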
# NS1 inh = blocks influenza NS1 protein function; Potency, µM (titrated, usually from 46.1 µM), without a hit: at the highest dose activity, positive = more growth; hit rate 0.4% among 270,000; AID 2326; calls by dose curve; also: potency is read from the fitted curve at half-maximal effect; actives are rising curves; nearly all actives have a fitted effect of over 50% in size
#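 Read-out: OD600 growth recovery of NS1-expressing budding yeast. Cells grown overnight at 30C in -URA glucose medium, washed, resuspended and diluted 1:100 in 2% galactose assay medium, pH 6.0. Same strain lacking NS1 served as positive control.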
# LmPK inhibitor = inhibitors of Leishmania mexicana pyruvate kinase; Q27686; Potency, µM (top dose mostly 57.5 µM), for the others: top-dose activity change, negative = inhibition, hits mostly inhibitors; hit rate 0.37% among 290,000; purified LmPK, Kinase-Glo ATP luminescence, 1 h; AID 1721; also: potency is read from the fitted curve at half-maximal effect; % is scaled to controls: 0 for no effect and ±100 for the full control effect
# Target sequence (Q27686 whole entry, looked up): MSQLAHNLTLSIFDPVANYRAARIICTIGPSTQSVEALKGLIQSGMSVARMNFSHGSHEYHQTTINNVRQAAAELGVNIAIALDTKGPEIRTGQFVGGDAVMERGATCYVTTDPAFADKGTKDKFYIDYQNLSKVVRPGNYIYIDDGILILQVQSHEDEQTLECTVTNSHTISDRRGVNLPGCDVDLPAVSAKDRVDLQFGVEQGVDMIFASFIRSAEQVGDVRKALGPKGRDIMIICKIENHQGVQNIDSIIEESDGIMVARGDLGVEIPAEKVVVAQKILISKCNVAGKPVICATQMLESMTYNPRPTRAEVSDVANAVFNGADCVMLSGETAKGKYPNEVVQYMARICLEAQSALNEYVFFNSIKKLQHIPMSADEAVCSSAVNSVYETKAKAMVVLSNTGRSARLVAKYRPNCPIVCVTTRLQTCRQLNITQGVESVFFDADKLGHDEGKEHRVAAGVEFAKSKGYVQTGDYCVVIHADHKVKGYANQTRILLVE
#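 Purified LmPK (0.1 nM) with 0.5 mM PEP and 0.1 mM ADP in imidazole buffer pH 7.2 with MgCl2/KCl, 1 h at room temperature. ATP formed was read by luciferase luminescence and normalized to no-enzyme and uninhibited controls.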
# Tb PYK inh = T. brucei pyruvate kinase inhibition; Q57TT1; TbPYK enzyme, Kinase-Glo Plus ATP luminescence, 45 min; Potency, µM (highest dose often 76.8 µM), inactives show at the highest dose activity, negative = inhibition, most hits filed as inhibitors; hit rate 0.12% among 410,000; also: potency is read from the fitted curve at half-maximal effect; % is scaled to controls: 0 for no effect and ±100 for the full control effect; nearly all actives have a fitted effect of over 50% in size
#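 Luminescent Kinase-Glo Plus end-point after 45 min room-temperature reaction of T. brucei pyruvate kinase started with 130 uM ADP (final). Buffer TEA 50 mM pH 7.2 with KCl, MgCl2, BSA, Tween-20; titration-based qHTS with fitted concentration-effect curves.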
# Sm TGR block = blocks Schistosoma mansoni thioredoxin glutathione reductase; purified TGR, DTNB reduction, TNB absorbance 405 nm; hit rate 3% among 360,000; Potency, µM (highest dose often 114 µM), for inactives: at the highest dose activity change, negative = inhibition, hits mostly inhibitors; also: potency is read from the fitted curve at half-maximal effect; % is scaled to controls: 0 for no effect and ±100 for the full control effect; nearly all actives have a fitted effect of over 60% in size
#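 Kinetic colorimetric format: TGR-catalysed, NADPH-driven DTNB reduction monitored via TNB absorbance. Enzyme dispensed at 20 nM; compound exposure 15 min at room temperature before reaction start.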
# SARS PLpro yeast-2 = Rescues yeast growth by inhibiting SARS-CoV PLpro. calls only. shares compounds with SARS PLpro yeast-1. hit rate 19% among 1,000. AID 652038. yeast expressing SARS-CoV PLpro, growth phenotype rescue; call rule not given here
# * hit, by the source's call; i = inactive; ? = inconclusive; . = not tested or not shown; + = active, no number; [ ] = dose if it differs, or a comment. A selection: hits, their analogues and other compounds. The true share with any hit is near 3.3%. Unless noted, calls follow the shape of the dose curve; as a rule, active = well fitted curve in the direction sought with a large enough effect; inconclusive = small, poorly fitted or top-dose-only effect, or another doubt; inactive = no such curve, though single readings can be large; an effect the other way counts as inactive or inconclusive.
SMILES,SARS PLpro yeast-1,RE007 growth inh,NS1 inh,LmPK inhibitor,Tb PYK inh,Sm TGR block,SARS PLpro yeast-2
Cc1cccc(Cn2c(C)c(C)c3cc(C(=O)NCc4ccco4)ccc32)c1,.,.,.,.,-1%[15.4 µM],7%,.
Cc1ccc(-n2cc3c(c2-c2ccccc2Br)c(=O)n(C)c(=O)n3C)cc1N,.,.,.,.,-13%,1%,.
C=CCn1c(SCc2cc(=O)n3cc(C)ccc3n2)nnc1-c1cccc(C)c1,11µM*,-10%,-5%,0%,-3%,0%,i
COCCCNC(=O)CS(=O)Cc1nc(-c2cccc(C)c2)oc1C (configuration not stated),.,.,.,.,1%,?,.
Oc1ccc2c3c1O[C@H]1[C@@H](O)C=CC4[C@@H](C2)NCC[C@@]341 (some centres not stated),.,.,.,.,-2%,.,.
Fc1cccc(Cl)c1/C=C/c1cnc2ccccc2n1,-1%,-3%,-4%,-18%,?,-4%,.
COc1ccc(C(C)NC(=O)c2ccccc2Cl)cc1OC (configuration not stated),11µM*,8%,-10%,2%,-1%,?,+
O=C1C(=O)N(C2CCN(C(=O)c3cccc(Cl)c3)CC2)CCN1Cc1ccc(F)cc1,.,.,.,.,2%,1%,.
Cc1ccc(S(=O)(=O)NC(C(=O)Oc2cc3oc(=O)cc(C)c3cc2Cl)C(C)C)cc1 (configuration not stated),22µM*,33%,2%,1%,-6%,-13%,?
Cc1ccc(C(=O)c2cc(O)c(O)c([N+](=O)[O-])c2)cc1,.,.,.,.,-5%,.,.
Cc1ccc(NC(=O)/C=C/c2ccc3c(c2)OCO3)nc1,?,7%,8%,2%,-8%,-15%,i
O=C(CC1SC(N2CCCCC2)=NC1=O)Nc1cccc(C(=O)Nc2ncccc2O)c1 (configuration not stated),?,10%,.,.,-5%,-10%,i
NS(=O)(=O)c1cc2c(cc1Cl)=NC(CCC(=O)O)=NS=2(=O)O,.,.,-3%,.,.,.,.
O=C(Nc1cc(Cl)cc(Cl)c1)C(NCCO)c1ccccc1 (configuration not stated),?,7%,-3%,-9%,10%,-20%,i
Oc1ccc(CN2CCC(Cc3ccccc3)CC2)c2cccnc12,2.5µM*,-11%,.,-2%,-3%,7.9µM*,?
CCOC(=O)C(Cc1ccccc1)C(=O)Nc1cccc(C)c1 (configuration not stated),22µM*,-29%,-18%,2%,-13%,-8%,i
Nc1c(C(=O)Nc2ccccc2Cl)nnn1Cc1cccc(Cl)c1,.,.,.,.,-7%,?,.
NS(=O)(=O)c1ccc(NC(=O)c2ccc(S(=O)(=O)N3CCCCC3)cc2)cc1,2%,12%,.,.,-5%,.,.
CCn1c(SCC(=O)Nc2cccc(Cl)c2)nnc1-c1nonc1NC(C)=O,.,.,.,.,5%,0%,.
Cc1ccc(C)c(N2CC(=O)N(c3cc(C)ccc3C)CC2=O)c1,?,0%,2%,-3%,4%,-5%,i
CNC(=O)NC1CCCc2ccccc21 (configuration not stated),?,9%,7%,-2%,1%,1%,i
O=C1CC(N2CCC(c3nc4ccccc4o3)CC2)C(=O)N1c1ccc(F)cc1 (configuration not stated),-5%,?,-9%,3%,6%,-19%,.
CN(C)CCCNc1ncnc2nc[nH]c12,.,.,3%,.,.,.,.
CC(C)c1ccc(-c2nc(N3CCCCC3)[nH]c(=O)c2C#N)cc1,-15%,10%,-1%,3%,4%,-14%,.
O=C1C(c2ccccc2)=C(N2CC2)c2ccccc21,?,?,-45%,0%,1%,0%,i
SMILES,SARS PLpro yeast-1,RE007 growth inh,NS1 inh,LmPK inhibitor,Tb PYK inh,Sm TGR block,SARS PLpro yeast-2
COc1ccc(S(=O)(=O)Nc2cc(S(=O)(=O)c3ccccc3)c(O)c(C)c2C)cc1,.,.,.,.,-1%,?,.
CCN(CC)CCN(C(=O)c1ccco1)c1nc2c(C)c(C)ccc2s1,.,.,.,.,-3%,-3%,.
COC(=O)COc1cc(Br)c(/C=C2/SC(=O)N(CC(=O)N3CCCC3)C2=O)cc1OC,2%,5%,8%,-2%,1%,5%,.
O=C(C1=C(O)C(=O)N(CCCN2CCOCC2)C1c1ccncc1)c1cc2ccccc2o1 (configuration not stated),13µM*,.,-11%,1%,.,45µM*,+
CCCCCC(C)NC(=O)c1ccoc1C (configuration not stated),.,?,-27%,3%,2%,?,i
CS(=O)(=O)c1ccc(/C=N\NC(N)=S)cc1,.,.,-4%,.,.,.,.
O=C1/C(=C/c2cccs2)N=C(c2cccs2)N1Nc1ccccc1,?,50%,8%,0%,0%,2%,i
O=C1c2ccccc2NC(c2cn[nH]c2-c2ccccc2)N1O (configuration not stated),?,25%,18%,7%,-3%,-7%,i
CCOC(=O)C1=C2SCC(=O)N2C(N)=C(C#N)C1,?,-7%,11%,-1%,1%,?,i
CC[n+]1c(/C=C(/C)SC)sc2ccccc21,3.5µM*,-24%,6%,-3%,-7%,-15%,i
COc1cccc(NC(=O)CSc2nc3c(oc4ccccc43)c(=O)n2Cc2ccco2)c1,.,.,.,.,-6%,4%,.
O=C(C[n+]1cccc(NC(=O)c2ccccc2)c1)c1cccc([N+](=O)[O-])c1,19%,-7%,.,0%,5%,-6%,.
COc1ccc(C(=O)Nc2ccc(Cl)c(S(=O)(=O)Nc3ccccc3OC)c2)cc1,?,.,28%,-2%,-7%,-3%,?
O=C(CCn1cnc(-c2ccccc2)c1-c1ccccc1)N/N=C/c1ccccc1O,10µM*,4%,-27%,-2%,1%,0%,i
CCOc1ccc(-c2csc(NC(=O)c3cccc(N4C(=O)CCC4=O)c3)n2)cc1,0%,0%,-1%,-3%,-4%,7%,.
Cc1c(C(=O)OCC2CCCO2)[nH]c2c1C(=O)CC(c1ccco1)C2 (configuration not stated),?,3%,-10%,4%,-10%,?,i
